The source of these data is PubChem BioAssay.

In one test the test system is Lefty1. Nature of the test: Lefty1 protein binding to printed compounds – biochemical, small-molecule microarray, 635/667 nm fluorescence, primary screen (AID 1139). To be noted: fluorescence 635/667, higher = more signal.
Test [1] has as its system wheat germ agglutinin (Triticum aestivum), Alexa647-labelled. The test can be described thus: Alexa647-WGA lectin binding to printed small molecules – biochemical, small-molecule microarray, 635/667 nm fluorescence, artefact control for SMM control-protein annotation, profiling panel (AID 1140).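 Note: score merges 667 nm feature emission with signal to noise over triplicate slides.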 Particulars: WGA-A647 binding, 635 nm fluorescence, higher = more signal.
Test [2] deals with Luciferin 4-monooxygenase (Photinus pyralis) (UniProt P08659). Nature of the test: inhibition of purified Photinus pyralis luciferase – biochemical, luminescence, purified enzyme, 2006 set, primary screen (AID 1141).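 Note: cell-free assay with purified firefly luciferase at 100 ng per well in PBS; test concentration not given here.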 Particulars: purified firefly luciferase, SteadyGlo luminescence, 30 min; higher = more signal, called active from +8 up or from −8 down.
Sequence of Luciferin 4-monooxygenase (Photinus pyralis) (P08659 whole entry, looked up): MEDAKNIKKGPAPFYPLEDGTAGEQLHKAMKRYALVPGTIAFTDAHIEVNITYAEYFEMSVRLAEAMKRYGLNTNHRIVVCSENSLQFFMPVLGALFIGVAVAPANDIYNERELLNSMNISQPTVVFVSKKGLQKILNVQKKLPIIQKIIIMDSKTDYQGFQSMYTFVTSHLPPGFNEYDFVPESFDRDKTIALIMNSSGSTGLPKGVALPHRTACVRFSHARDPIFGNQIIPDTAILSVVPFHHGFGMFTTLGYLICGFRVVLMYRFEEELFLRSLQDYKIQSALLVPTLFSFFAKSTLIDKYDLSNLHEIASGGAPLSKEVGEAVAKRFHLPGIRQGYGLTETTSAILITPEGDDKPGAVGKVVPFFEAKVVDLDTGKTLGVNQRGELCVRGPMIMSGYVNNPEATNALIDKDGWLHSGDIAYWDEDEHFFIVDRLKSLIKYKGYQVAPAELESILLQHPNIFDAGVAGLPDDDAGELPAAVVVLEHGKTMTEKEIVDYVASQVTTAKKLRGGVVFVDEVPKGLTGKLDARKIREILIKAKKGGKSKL
The test system of test [3] is Wnt5a (protein binding on small-molecule microarray). The test can be described thus: small molecules binding Wnt5a protein – biophysical, small-molecule microarray, 635/667 nm fluorescence, primary screen (AID 1142).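 Note: fluorescence read at 667 nm with signal to noise per printed feature.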 Particulars: 635 nm fluorescence, higher = more signal.
Test [4] in a line: ATP-based viability of Huh7 replicon cells – cell-based, CellTiter-Glo luminescence, basal, 48 h, cytotoxicity control for HCV replication inhibitor project, primary screen (AID 1143).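 Note: Huh7 hepatoma cells carrying a hepatitis C replication reporter with no stimulus; test concentration not given here.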 Particulars: higher = more signal, called active from +8 up or from −8 down.
Test [5] is described as follows: basal CRE-LacZ reporter activity in PC12 – cell-based, unstimulated, primary screen (AID 1145). To be noted: no forskolin, luminescence, 4.5 h, higher = more signal, called active from +8 up or from −8 down.
Test [6] can be described thus: forskolin-driven CRE-LacZ activity in PC12 – cell-based, CRE-LacZ reporter, forskolin-stimulated, primary screen (AID 1146).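 Note: PC12 cells with 6xCRE LacZ reporter stimulated by forskolin 10 µM; beta-galactosidase reporter signal reflecting CREB driven transcription.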 To be noted: luminescence, 4.5 h, higher = more signal, called active from +8 up or from −8 down.
For test [7], the target named is Streptavidin (Streptomyces avidinii) (UniProt P22629). Nature of the test: compounds binding control protein streptavidin – biophysical, small-molecule microarray, 635/667 nm fluorescence, artefact control for SMM compound annotation, primary screen (AID 1147).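 Note: signal reflects streptavidin binding to arrayed compounds as a control protein.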 Particulars: higher = more signal.
Sequence of Streptavidin (Streptomyces avidinii) (P22629 whole entry, looked up): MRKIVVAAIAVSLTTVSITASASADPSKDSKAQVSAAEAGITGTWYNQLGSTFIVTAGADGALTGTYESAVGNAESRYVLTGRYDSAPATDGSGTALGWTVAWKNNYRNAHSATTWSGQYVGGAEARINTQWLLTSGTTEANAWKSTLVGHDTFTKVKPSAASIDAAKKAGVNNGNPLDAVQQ
Test [8] can be described thus: probe aInhba binding on compound microarray – biochemical, small-molecule microarray, 635/667 nm fluorescence, primary screen (AID 1148).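 Note: score merges 667nm spot fluorescence with signal-to-noise for antibody binding to printed compounds.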 To be noted: higher = more signal.
Test [9] has as its target Torsin-1A (Homo sapiens) (UniProt O14656). The test can be described thus: TOR1A wild-type binding on microarray – cell lysate, small-molecule microarray, lysate, 635/667 nm, primary screen (AID 1149). To be noted: COS7 hTOR1A-WT lysate, 635 nm fluorescence, higher = more signal.
For test [10] the target is unchanged. Nature of the test: torsin A mutant lysate binding on microarrays – cell lysate, small-molecule microarray, COS7 lysate, 635/667 nm fluorescence, primary screen (AID 1150).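 Note: score pools 667 nm emission and signal to noise measuring lysate protein binding.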 Particulars: COS7 hTOR1A mutant lysate, 635 nm fluorescence, higher = more signal.
The test system of test [11] is Sonic hedgehog protein (Shh). The test can be described thus: Sonic hedgehog microarray binding compounds – biochemical, small-molecule microarray, 635/667 nm fluorescence, primary screen (AID 1151).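 Note: Shh protein binding to compounds spotted on small-molecule microarray slides; score combines spot fluorescence intensity with signal-to-noise across triplicate slides.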 To be noted: 635 nm fluorescence, higher = more signal.
Test [12] can be described thus: optical density shifts of acrAB sulA E. coli – strain DRC41, OD650, 48 h, E. coli filamentation inducer project, primary screen (AID 1152).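 Note: E. coli MC1000 strain DRC41 lacking acrAB efflux pump and sulA.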 Particulars: higher = more signal, called active from +8 up or from −8 down.
A short description of test [13]: probe aLefty1 binding on compound microarray – biochemical, small-molecule microarray, 635/667 nm fluorescence, primary screen (AID 1153).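 Note: score merges spot fluorescence with signal-to-noise ratio from the scanned slide images.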 Particulars: higher = more signal.
A short description of test [14]: plasmodial surface anion channel blockers, osmotic lysis – cell-based, P. falciparum Indochina, OD700, 1 h, primary screen (AID 1154). Particulars: P. falciparum Indochina infected RBC osmotic lysis, higher = more signal, called active from +8 up or from −8 down.
Test [15] is described as follows: plasmodial surface anion channel blockers, osmotic lysis – cell-based, P. falciparum Indochina, OD700, 2 h, primary screen (AID 1155).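 Note: lysis reports solute entry through the parasite surface anion channel PSAC.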 Particulars: P. falciparum Indochina infected erythrocytes, higher = more signal, called active from +8 up or from −8 down.
The nature of test [16]: changes in parasitized red cell lysis, either direction – P. falciparum Indochina, OD700, 3 h, PSAC antagonist project, primary screen (AID 1156). Particulars: P. falciparum-infected erythrocytes, osmotic lysis, higher = more signal, called active from +8 up or from −8 down.
The nature of test [17]: plasmodial surface anion channel blockers, osmotic lysis – cell-based, P. falciparum Indochina, OD700, 18 h, primary screen (AID 1157). Particulars: P. falciparum Indochina infected erythrocytes, osmotic lysis OD700, 18 h; higher = more signal, called active from +8 up or from −8 down.
Test [18] in a line: S6 kinase pathway phospho-S6 level changes – cell-based, A549, cytoblot, luminescence, serum-stimulated, primary screen (AID 1158).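 Note: serum-stimulated A549 lung adenocarcinoma cells; signal is phosphorylated S6 detected by cytoblot immunostaining with HRP secondary.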 To be noted: 5 h, higher = more signal.
For test [19], the target named is NADPH oxidase 2 (Homo sapiens) (UniProt P04839). Nature of the test: compounds shifting NOX2 Amplex Red fluorescence – cell-based, HEK293-NOX2, PMA-stimulated, NOX inhibitor project, primary screen (AID 1159). Note: test concentration not given here. To be noted: 45 min, higher = more signal, called active from +8 up or from −8 down.
Sequence of NADPH oxidase 2 (Homo sapiens) (P04839 whole entry, looked up): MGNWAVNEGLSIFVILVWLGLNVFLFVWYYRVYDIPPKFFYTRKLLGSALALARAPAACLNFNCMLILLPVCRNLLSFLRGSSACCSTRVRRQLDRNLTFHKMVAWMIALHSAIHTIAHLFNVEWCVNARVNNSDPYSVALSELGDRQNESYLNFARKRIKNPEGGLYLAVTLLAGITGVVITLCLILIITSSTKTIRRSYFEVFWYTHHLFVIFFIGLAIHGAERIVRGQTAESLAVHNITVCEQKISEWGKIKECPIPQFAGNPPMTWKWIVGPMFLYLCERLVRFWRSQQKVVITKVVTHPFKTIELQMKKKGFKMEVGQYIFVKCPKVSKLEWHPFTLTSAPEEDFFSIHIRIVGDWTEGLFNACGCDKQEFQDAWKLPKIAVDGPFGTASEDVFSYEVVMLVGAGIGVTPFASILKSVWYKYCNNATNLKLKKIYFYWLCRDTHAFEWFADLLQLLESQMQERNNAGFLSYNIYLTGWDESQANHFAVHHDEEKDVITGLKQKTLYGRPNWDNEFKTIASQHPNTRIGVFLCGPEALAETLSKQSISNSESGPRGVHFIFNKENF

The source made the active and inactive calls.

Sequence of Torsin-1A (Homo sapiens) (O14656 whole entry, looked up): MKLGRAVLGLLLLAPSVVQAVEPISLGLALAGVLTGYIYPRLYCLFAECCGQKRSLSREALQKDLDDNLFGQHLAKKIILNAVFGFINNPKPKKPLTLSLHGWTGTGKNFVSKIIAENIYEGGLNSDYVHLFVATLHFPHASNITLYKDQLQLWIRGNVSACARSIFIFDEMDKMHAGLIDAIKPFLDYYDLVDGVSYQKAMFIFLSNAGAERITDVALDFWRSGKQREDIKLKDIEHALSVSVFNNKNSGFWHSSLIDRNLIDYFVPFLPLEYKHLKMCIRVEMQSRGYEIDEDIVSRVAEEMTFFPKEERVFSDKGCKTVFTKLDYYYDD

On to `COCCOC(=O)N1C(=O)[C@@]2(c3cc(C#CCNC(N)=O)ccc31)[C@H](c1ccccc1OCCO)N1[C@H](c3ccccc3)[C@H](c3ccccc3)OC(=O)[C@H]1[C@@H]2C(=O)Nc1nc2ccccc2s1`, for which the composite z-score in the test with Lefty1 is 0.591; in test [1], 1.04; in [3], 0.141; in [7], 0.789; in test [8], 0.061; with Torsin-1A (Homo sapiens) [9] it was 0.196. In addition, the composite z-score was 0.287 with Torsin-1A (Homo sapiens) [10], 0.312 in test [11] and 0.0943 in test [13]. Also, the z-score in test [2] was -1.87 (inactive); in test [4], -0.949 (inactive); in test [5], 0.0653 (inactive); in [6], 0.178 (inactive); in test [12] it was 2.56 (inactive); in test [14], 2.23 (inactive). For the same compound, the z-score in [15] is -0.226 (inactive); in test [16], 0.653 (inactive); in [17], -0.809 (inactive); in test [18], 1.87; in test [19], 1.85 (inactive).

Consider `C=C(C(=O)CC[C@H](OC(C)=O)c1ccc(CO)o1)C(C)C`, for which the composite z-score with Lefty1 was 0.299; in test [1], -0.432; in [3], 0.0615; in test [7], -0.469; in test [8], 0.353; with Torsin-1A (Homo sapiens) [9], 0.154. In addition, the values for the composite z-score (with Torsin-1A (Homo sapiens) [10]; in test [11]; in test [13]) were -0.248, 0.937 and -0.215, respectively. The z-score in test [2] was -2.12 (inactive); in test [4], -4.37 (inactive); in test [5] it was 1.09 (inactive); in test [6], -0.949 (inactive); in test [12], 1.27 (inactive); in test [14], 1.55 (inactive). The z-score in [15] was -0.558 (inactive); in test [16], 0.68 (inactive); in [17], -1.83 (inactive); in [18], 2.5; in test [19] it was -0.0262 (inactive).

`O=c1n(-c2ccccc2)c(=O)n2n1CC(COc1ccccc1)=C1[C@@H](CCc3ccccc3)OB(O)C[C@@H]12`: the composite z-score in the test with Lefty1 amounted to 1.52; in test [1], 0.576; in test [3], 0.455; in test [7], 0.117; in test [8] it was 0.0756; with Torsin-1A (Homo sapiens) [9], 0.717. For the same compound, the composite z-score with Torsin-1A (Homo sapiens) [10] was -0.0569; in [11], 1.12; in test [13], -0.206. Also, the z-score in test [2] was -1.2 (inactive); in test [4], -1.84 (inactive); in test [5], 1.58 (inactive); in [6] it was -1.67 (inactive); in test [12], 1.63 (inactive); in [14] it was 2.27 (inactive). For the same compound, the z-score in test [15] is -0.302 (inactive); in test [16], 0.622 (inactive); in test [17], -1.31 (inactive); in test [18] it was 0.642; in [19], -0.513 (inactive).

Regarding `CO[C@H]1O[C@H](CO)[C@@H](OC(=O)Nc2ccccc2)[C@H](OC(=O)Nc2ccccc2-c2ccccc2)[C@@H]1OC(=O)Nc1ccccc1-c1ccccc1`, the composite z-score in the test on Lefty1 turned out to be 0.36; in [1], 1.26; in [3], 0.36; in test [7], 1.44; in test [8] it was 0.329; in the test with Torsin-1A (Homo sapiens) [9], 1.17. For the same compound, the results for the composite z-score (with Torsin-1A (Homo sapiens) [10]; in test [11]; in test [13]) were 0.806, 2.03 and 1.29, respectively. Moreover, the z-score is -1.24 (inactive) in test [2]; -5.22 (inactive) in [4]; 0.204 (inactive) in test [5]; -0.446 (inactive) in test [6]; 1.33 (inactive) in test [12]; 2.57 (inactive) in [14]. For the same compound, the z-score in [15] was 0.116 (inactive); in [16] it was -0.358 (inactive); in test [17] it was -2.03 (inactive); in [18], 1.01; in test [19] it was 2.2 (inactive).

As for `COC(=O)C(CC#Cc1ccc2c(c1)[C@]1(C(=O)N2)[C@H](c2ccccc2OCCO)N2[C@H](c3ccccc3)[C@H](c3ccccc3)OC(=O)[C@H]2[C@@H]1C(=O)N1CCCCCCC1)C(=O)OC`, the composite z-score in the test with Lefty1 came out at 1.73; in [1], 1.66; in test [3], 2.33; in test [7], 3.71; in test [8] it was 2.15; with Torsin-1A (Homo sapiens) [9], 2.87. Further, the composite z-score worked out at 3.23 with Torsin-1A (Homo sapiens) [10], 1.32 in [11] and 2.82 in test [13]. Further, the z-score is -1.08 (inactive) in [2]; -2.45 (inactive) in test [4]; 0.212 (inactive) in [5]; -0.706 (inactive) in test [6]; 1.02 (inactive) in test [12]; 0.867 (inactive) in test [14]. For the same compound, the z-score in test [15] was 0.71 (inactive); in test [16], 0.776 (inactive); in test [17], 0.51 (inactive); in test [18] it was 0.67; in [19], 0.797 (inactive).

As for `O=C(NCC(F)(F)F)[C@@H]1c2ccccc2C(=O)N(C2Cc3ccccc3C2)[C@H]1c1ccc(CO)cc1`, the composite z-score with Lefty1 was -1.25; in test [1], -2.05; in [3] it was -0.034; in test [7], -1.25; in [8], 0.106; with Torsin-1A (Homo sapiens) [9] it was -0.0578. Also, the composite z-score with Torsin-1A (Homo sapiens) [10] was 0.224; in test [11], -0.875; in test [13] it was 0.0588. Besides, the z-score in [2] is -1.04 (inactive); in test [4], -1.11 (inactive); in test [5] it was -0.295 (inactive); in [6] it was -1.15 (inactive); in test [12] it was 2.43 (inactive); in [14], 3.55 (inactive). Also, the z-score in test [15] is -0.483 (inactive); in test [16], 1.8 (inactive); in test [17] it was -0.683 (inactive); in [18], 1.14; in test [19] it was 0.207 (inactive).

In the case of `C=C(C(=O)CC[C@@H](OC(C)=O)c1ccccc1OCCO)C(C)C`, the composite z-score is 0.342 in the test with Lefty1; -0.242 in [1]; 0.235 in test [3]; -0.965 in [7]; -0.0791 in [8]; 0.964 in the test with Torsin-1A (Homo sapiens) [9]. Also, the figures for the composite z-score (with Torsin-1A (Homo sapiens) [10]; in test [11]; in test [13]) were -0.353, 1.09 and -0.29, respectively. Besides, the z-score in [2] was -1.35 (inactive); in test [4], -4.89 (inactive); in test [5], 3.88 (inactive); in [6] it was -1.21 (inactive); in [12] it was 1.19 (inactive); in test [14], 0.425 (inactive). The z-score in test [15] is 0.279 (inactive); in [16], -1.49 (inactive); in test [17] it was 0.479 (inactive); in test [18], -0.258; in test [19], 1.24 (inactive).

For the compound `NCCCCCNC(=O)[C@H]1C[C@H]2C(=O)NCC(=O)N2[C@H]1c1ccc(O)cc1`, the composite z-score was 1.69 in the test with Lefty1; 1.3 in test [1]; 0.518 in test [3]; 1.72 in [7]; -0.0419 in test [8]; 1.69 in the test with Torsin-1A (Homo sapiens) [9]. For the same compound, the composite z-score with Torsin-1A (Homo sapiens) [10] was 0.376; in [11], 2; in test [13], -0.147. Besides, the z-score in test [2] was -1.04 (inactive); in test [4], -0.108 (inactive); in test [5], 0.679 (inactive); in test [6], 0.407 (inactive); in test [12], 1.01 (inactive); in test [14], 0.365 (inactive). The z-score in [15] is 0.113 (inactive); in test [16], -1.79 (inactive); in test [17], 0.252 (inactive); in test [18], -0.565; in test [19], 0.653 (inactive).
